Data reported in the antibiotic and cytotoxicity screens of Wong et al. (2023).
Among all 39,000 compounds or so, about 3,300 (8.5%) were called active. For the sample, actives were picked, then their nearest neighbours and some compounds at random.

Each molecule was assayed on HepG2 (assay: cytotoxicity call (relative viability < 0.9)). Settings: 10 µM.

| SMILES | cytotoxicity call |
| --- | --- |
| CCS(=O)(=O)N1C[C@]2(CN(Cc3cccc(c3)Cl)[C@H](CO)c3c2c2ccc(cc2n3C)OC)C1 | inactive |
| C[C@@H]1CCCCO[C@H](CN(C)Cc2ccc3c(c2)OCO3)[C@H](C)CN([C@H](C)CO)C(=O)c2cc(NC(=O)Nc3ccccc3)ccc2O1 | active |
| C[C@@H]1CN([C@@H](C)CO)C(=O)c2cc(NC(=O)CCN3CCOCC3)ccc2O[C@@H]1CN(C)Cc1ccccc1 | inactive |
| COc1ccc(cc1)CN1C[C@]2(CCN(CC2)Cc2ccccc2OC)c2c([nH]c3cc(ccc23)OC)[C@@H]1CO | inactive |
| CS(=O)(=O)Nc1ccc2c(c1)[C@@H]1C[C@H](CC(=O)NCC3CC3)O[C@@H](CO)[C@@H]1O2 | inactive |
| C[C@H](CO)N1C[C@H](C)[C@@H](CN(C)Cc2ccc(Cl)c(Cl)c2)Oc2ccc(NC(=O)Nc3ccc(C(F)(F)F)cc3)cc2C1=O | active |
| C[C@@H]1CN([C@H](C)CO)C(=O)Cc2cc(NC(=O)Nc3cccc4ccccc34)ccc2O[C@@H]1CN(C)CC1CCCCC1 | active |
| Cc1ccc(S[C@]2(C(=O)NC(C)C)CC(=O)N(Cc3ccccc3Cl)[C@@H]2c2ccc(CO)cc2I)cc1 | inactive |
| C[C@@H]1CC[C@@]2(OC1)O[C@H]1C[C@H]3[C@H]4C[C@@H](O)[C@H]5C[C@@H](O[C@@H]6O[C@H](CO)[C@H](O[C@@H]7O[C@H](CO)[C@@H](O)[C@H](O[C@@H]8OC[C@@H](O)[C@H](O)[C@H]8O)[C@H]7O[C@@H]7O[C@H](CO)[C@@H](O[C@@H]8O[C@H](CO)[C@@H](O)[C@H](O)[C@H]8O)[C@H](O)[C@H]7O)[C@H](O)[C@H]6O)[C@H](O)C[C@]5(C)[C@@H]4CC[C@]3(C)[C@H]1[C@@H]2C | active |
| Cn1c(=O)c2[nH]c(-[n+]3ccc(C(=O)O)cc3)nc2n(C)c1=O | active |
| Cc1ccc(S(=O)(=O)Nc2ccc3c(c2)CC(=O)N([C@H](C)CO)C[C@@H](C)[C@@H](CN(C)Cc2ccc(Oc4ccccc4)cc2)O3)cc1 | active |
| COc1ccc(S(=O)(=O)N(C)C[C@H]2Oc3c(NC(=O)Nc4cccc5ccccc45)cccc3C(=O)N([C@H](C)CO)C[C@H]2C)cc1 | inactive |
| COc1ccccc1-c1cnc2c(c1)C(=O)N([C@@H](C)CO)C[C@@H](C)[C@@H](CN(C)C(=O)c1ccncc1)O2 | inactive |
| C[C@@H]1CN([C@H](C)CO)C(=O)c2cccc(NC(=O)c3nc4ccccc4s3)c2O[C@H]1CN(C)Cc1ccc(C(F)(F)F)cc1 | inactive |
| COc1ccc(CN(C)C[C@H]2OCCCC[C@H](C)Oc3ccc(NC(=O)Cc4ccccc4)cc3C(=O)N([C@H](C)CO)C[C@H]2C)cc1 | inactive |
| COc1ccc(cc1)CN1CC[C@]2(CC1)CN([C@H](CO)c1[nH]c3cc(ccc3c12)OC)C(=O)Nc1ccc(cc1)F | active |
| CCOC(=O)[C@H](Cc1ccccc1)NC(=O)Cn1cc(C(=O)NO)nn1 | inactive |
| CC(C)Cc1ccc(CN2CC[C@@H](N)C2)cc1 | inactive |
| C[C@H](CO)N1C[C@H](C)[C@@H](CN(C)Cc2ccc(C(F)(F)F)cc2)Oc2c(NC(=O)c3ccc(-c4nccs4)cc3)cccc2C1=O | inactive |
| CCOC(=O)CCn1cc(F)c(=O)[nH]c1=O | inactive |
| C[C@@H]1CN([C@@H](C)CO)C(=O)c2cc(NC(=O)Cn3cnnn3)ccc2O[C@H]1CN(C)Cc1ccc(Oc2ccccc2)cc1 | inactive |
| CC(C)NC(=O)N(C)C[C@@H]1Oc2ccc(NC(=O)Cn3cnnn3)cc2C(=O)N([C@H](C)CO)C[C@@H]1C | inactive |
| COc1cc(C(=O)OCCN2CCCN(CCOC(=O)c3cc(OC)c(OC)c(OC)c3)CC2)cc(OC)c1OC | inactive |
| C[C@@H]1CN([C@H](C)CO)C(=O)c2cc(C#CC3(O)CCCC3)cnc2O[C@@H]1CN(C)S(C)(=O)=O | inactive |

| SMILES | cytotoxicity call |
| --- | --- |
| C[C@H]1CCCCO[C@@H](CN(C)C(=O)NC2CCCCC2)[C@@H](C)CN([C@@H](C)CO)C(=O)c2cc(NS(=O)(=O)c3ccc(Cl)cc3)ccc2O1 | inactive |
| Cc1ccc(S[C@]2(C(=O)NCC(C)C)CC(=O)N(C3Cc4ccccc4C3)[C@@H]2c2ccc(CO)cc2I)cc1 | inactive |
| C[C@H]1CCCCO[C@H](CN(C)C)[C@@H](C)CN([C@@H](C)CO)C(=O)c2cc(NC(=O)Nc3ccc(C(F)(F)F)cc3)ccc2O1 | inactive |
| C[C@@H]1CN([C@H](C)CO)C(=O)c2cc(NC(=O)Nc3ccc(C(F)(F)F)cc3)ccc2O[C@@H]1CN(C)CC1CCCCC1 | active |
| O=C(Cn1cc(CN2C(=O)COC[C@H]2c2ccccc2)nn1)N1CCC2(CC1)C(=O)NCN2c1ccccc1 | inactive |
| C[C@@H]1CN([C@H](C)CO)C(=O)c2cc(NC(=O)CCCCCC(=O)Nc3ccccc3N)ccc2O[C@@H]1CN(C)Cc1ccc(Cl)c(Cl)c1 | inactive |
| Cc1ccc(S(=O)(=O)N(C)C[C@H]2OCCCC[C@@H](C)Oc3ccc(NS(=O)(=O)c4ccc(Cl)cc4)cc3C(=O)N([C@H](C)CO)C[C@@H]2C)cc1 | inactive |
| COc1ccccc1N1CCN(c2ncc(C(=O)N3CCN(c4cccc(Cl)c4)CC3)c3ccccc23)CC1 | inactive |
| O=C(/C=C/c1cccc(-c2cn(CC(=O)N3CCC4(CC3)C(=O)NCN4c3ccccc3)nn2)c1)NO | inactive |
| COc1ccc(NC(=O)Nc2ccc3c(c2)C(=O)N([C@@H](C)CO)C[C@@H](C)[C@H](CN(C)C(=O)Nc2ccccc2)OCCCC[C@@H](C)O3)cc1 | inactive |
| C[C@@H]1CN([C@H](C)CO)C(=O)c2cc(NC(=O)CCC(F)(F)F)ccc2O[C@@H](C)CCCCO[C@@H]1CN(C)Cc1ccc(C(=O)O)cc1 | inactive |
| CC(C)NC(=O)N(C)C[C@H]1Oc2ccc(NS(=O)(=O)c3cccs3)cc2C(=O)N([C@H](C)CO)C[C@@H]1C | inactive |
| C[C@H]1CN([C@@H](C)CO)C(=O)c2cccc(NC(=O)NC3CCCCC3)c2O[C@H]1CN(C)C(=O)Nc1cccc2ccccc12 | inactive |
| COc1ccc(CN(C)C[C@H]2OCCCC[C@@H](C)Oc3ccc(NC(=O)Nc4ccc(F)cc4)cc3C(=O)N([C@H](C)CO)C[C@@H]2C)cc1 | inactive |
| C[C@@H]1CN([C@@H](C)CO)C(=O)c2cccc(NS(=O)(=O)c3ccc(F)cc3)c2O[C@H]1CN(C)Cc1ccc(-c2ccccc2)cc1 | inactive |
| COc1ccc(CN(C)C[C@@H]2OCCCC[C@@H](C)Oc3ccc(NC(=O)Nc4cccc5ccccc45)cc3C(=O)N([C@H](C)CO)C[C@H]2C)cc1 | active |
| COc1ccc(S(=O)(=O)Nc2ccc3c(c2)C(=O)N([C@H](C)CO)C[C@H](C)[C@@H](CN(C)C(=O)Nc2cccc4ccccc24)OCCCC[C@@H](C)O3)cc1 | inactive |
| Nc1nnc(SC[C@@H](O)CO)s1 | inactive |
| C[C@@H]1CN([C@@H](C)CO)C(=O)Cc2cc(NC(=O)Nc3cccc4ccccc34)ccc2O[C@@H]1CN(C)C(=O)NC1CCCCC1 | active |
| C[C@H]1CN([C@@H](C)CO)C(=O)c2cccc(NC(=O)CCCCCC(=O)Nc3ccccc3N)c2O[C@H]1CN(C)C(=O)Nc1ccccc1 | inactive |
| O=C1O[C@H](c2ccccc2)[C@H](c2ccccc2)N2[C@H]1[C@@H](C(=O)N1CCCCCCC1)[C@]1(C(=O)Nc3ccc(C#CC4=CCCCC4)cc31)[C@H]2c1ccc(O)cc1 | inactive |
| CN(C)CCCNC(=O)C[C@@H]1CC[C@@H]2[C@H](COC[C@@H](O)CN2S(=O)(=O)c2ccc(Cl)cc2)O1 | inactive |
| C=CCN(Cc1ccccc1)C(=O)[C@@H]1N(c2c(Cl)cccc2CO)C(=O)[C@@H]2[C@H](C(=O)O)[C@@H]3C=C[C@@]21O3 | inactive |
| CN(C)CCCNC(=O)C[C@H]1CC[C@@H]2[C@H](COc3ccc(NC(=O)c4ccc5c(c4)OCO5)cc3C(=O)N2C)O1 | inactive |

| SMILES | cytotoxicity call |
| --- | --- |
| C[C@H](CO)N1C[C@H](C)[C@H](CN(C)Cc2ccc(Cl)c(Cl)c2)Oc2ccc(NC(=O)Nc3ccc4c(c3)OCO4)cc2CC1=O | active |
| COc1ccc(S(=O)(=O)N[C@@H]2C=C[C@H](CC(=O)N3CCN(c4ccccc4)CC3)O[C@@H]2CO)cc1 | inactive |
| COc1ccc(NC(=O)N(C)C[C@H]2Oc3ncc(C#CCN(C)C)cc3C(=O)N([C@@H](C)CO)C[C@H]2C)cc1 | inactive |
| CC(C)NC(=O)Nc1ccc2c(c1)C(=O)N([C@@H](C)CO)C[C@@H](C)[C@H](CN(C)C(=O)Nc1ccc(C(F)(F)F)cc1)OCCCC[C@H](C)O2 | inactive |
| C[C@H](CO)N1C[C@H](C)[C@H](CN(C)S(=O)(=O)c2ccc(F)cc2)Oc2ncc(Br)cc2C1=O | inactive |
| C[C@H](CO)N1C[C@H](C)[C@H](CN(C)C(=O)NC2CCCCC2)OCCCC[C@H](C)Oc2ccc(NC(=O)NC3CCCCC3)cc2C1=O | inactive |
| C[C@H](CO)N1C[C@H](C)[C@@H](CN(C)S(=O)(=O)c2ccc(F)cc2)Oc2c(NS(=O)(=O)c3ccccc3)cccc2C1=O | inactive |
| CC(C)NC(=O)Nc1ccc2c(c1)CC(=O)N([C@H](C)CO)C[C@@H](C)[C@H](CN(C)S(=O)(=O)c1ccc(Cl)cc1)O2 | inactive |
| C#C[C@@]1(O)[C@@H](CO)O[C@@H](n2ccc(N)nc2=O)[C@@H]1O | active |
| Cc1noc(C)c1NC(=O)N(C)C[C@@H]1OCCCC[C@H](C)Oc2ccc(NC(=O)c3ccccc3)cc2C(=O)N([C@@H](C)CO)C[C@@H]1C | inactive |
| Cc1ccc(S(=O)(=O)N[C@@H]2CC[C@H](CCNC(=O)CN3CCOCC3)O[C@H]2CO)cc1 | inactive |
| CN1CCN(C(=O)C[C@@H]2CC[C@@H](NC(=O)Cc3ccccn3)[C@@H](CO)O2)CC1 | inactive |
| C[C@H]1CN([C@@H](C)CO)C(=O)Cc2cc(NC(=O)CCN3CCOCC3)ccc2O[C@@H]1CN(C)S(=O)(=O)c1ccccc1 | inactive |
| O=C(NCc1ccccn1)C1CCNCC1 | inactive |
| C[C@@H]1CN([C@H](C)CO)C(=O)c2cc(NC(=O)Nc3cccc4ccccc34)ccc2O[C@@H](C)CCCCO[C@@H]1CN(C)Cc1ccc(C(=O)O)cc1 | inactive |
| C[C@@H]1CN([C@@H](C)CO)C(=O)Cc2cc(NC(=O)Cc3ccccc3)ccc2O[C@H]1CN(C)Cc1ccc(Oc2ccccc2)cc1 | inactive |
| CNC(=O)Nc1ccc(-c2nc(N3C[C@H]4CC[C@@H](C3)O4)c3cnn(C4CCC5(CC4)OCCO5)c3n2)cc1 | inactive |
| C[C@@H]1CCCCO[C@H](CN(C)Cc2ccc3c(c2)OCO3)[C@H](C)CN([C@@H](C)CO)C(=O)c2cc(NC(=O)C3CCCCC3)ccc2O1 | active |
| C[C@H]1CCCCO[C@H](CN(C)Cc2ccccc2)[C@@H](C)CN([C@@H](C)CO)C(=O)c2cc(NS(=O)(=O)c3cccs3)ccc2O1 | inactive |
| C[C@H]1CCCCO[C@H](CN(C)C(=O)Nc2cccc3ccccc23)[C@@H](C)CN([C@@H](C)CO)C(=O)c2cc(NS(C)(=O)=O)ccc2O1 | inactive |
| C[C@H](CO)N1C[C@H](C)[C@@H](CN(C)S(=O)(=O)c2ccc(F)cc2)OCCCC[C@H](C)Oc2ccc(NC(=O)C3CCCCC3)cc2C1=O | inactive |
| Cc1ccc(S(=O)(=O)Nc2ccc3c(c2)C(=O)N([C@H](C)CO)C[C@H](C)[C@@H](CN(C)S(=O)(=O)c2ccc(F)cc2)OCCCC[C@@H](C)O3)cc1 | inactive |
| C[C@H]1CN([C@@H](C)CO)C(=O)c2cc(NC(=O)Nc3ccc(C(F)(F)F)cc3)ccc2O[C@H]1CN(C)Cc1ccccc1 | active |
